From PubChem BioAssay (EPA / NIEHS)
The source made the active and inactive calls. Rule for the calls: active = hit-call score of the fitted dose curve at least 0.9, where 1 is the maximum; inactive = score below 0.9.

Experiments:
[1] = read-out: Interleukin-6 (IL6), IL6 (gene 3569); experiment: BSK_CASM3C_IL6: BioMAP Diversity Plus: CASM3C Assay for Interleukin-6 (IL6) Biomarker Activity for (AID 2283040); conditions: primary human coronary artery smooth muscle cells; actives raise or lower the signal
[2] = read-out: Tissue plasminogen activator (tPA), PLAT (gene 5327); experiment: BSK_BE3C_tPA: BioMAP Diversity Plus: BE3C Assay for Tissue plasminogen activator (tPA) Biomarker Activity (AID 2283041); conditions: primary human bronchial epithelial cells; actives raise or lower the signal
Outline: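 Primary human bronchial epithelial cells in the BE3C system, exposed to compound for 24 h. tPA was quantified by ELISA; DMSO served as baseline, with gain or loss of signal fitted. Cytotoxicity checked in parallel cultures by SRB total-protein staining.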

[3] = read-out: Interleukin-8 (IL8), CXCL8 (gene 3576); experiment: BSK_CASM3C_IL8: BioMAP Diversity Plus: CASM3C Assay for Interleukin-8 (IL8) Biomarker Activity (AID 2283042); conditions: primary human coronary artery smooth muscle cells; actives raise or lower the signal;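 note: IL-8 protein level quantified by ELISA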
[4] = read-out: Human Leukocyte Antigen - DR isotype (HLADR), HLA-DRA (gene 3122); experiment: BSK_CASM3C_HLADR: BioMAP Diversity Plus: CASM3C Assay for Human Leukocyte Antigen - DR isotype (HLADR) Biomarker Activity (AID 2283043); conditions: primary human coronary artery smooth muscle cells; actives raise or lower the signal;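 note: cell-surface HLA-DR protein level quantified by ELISA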
[5] = read-out: Macrophage colony-stimulating factor (MCSF), CSF1 (gene 1435); experiment: BSK_CASM3C_MCSF: BioMAP Diversity Plus: CASM3C Assay for Macrophage colony-stimulating factor (MCSF) Biomarker Activity (AID 2283044); conditions: primary human coronary artery smooth muscle cells; actives raise or lower the signal;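 note: M-CSF protein amount quantified by ELISA after 24 h exposure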
[6] = read-out: Low-density lipoprotein receptor (LDLR), LDLR (gene 3949); experiment: BSK_CASM3C_LDLR: BioMAP Diversity Plus: CASM3C Assay for Low-density lipoprotein receptor (LDLR) Biomarker Activity (AID 2283045); conditions: primary human coronary artery smooth muscle cells; actives raise or lower the signal;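 note: LDLR protein level on the cell surface quantified by ELISA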
[7] = BSK_CASM3C_Proliferation: Cell Proliferation Assessment in the BioMAP Diversity Plus: CASM3C Assay (AID 2283047); conditions: primary human coronary artery smooth muscle cells;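 note: sulforhodamine B total protein stain as relative cell number at 560 nm; sub-confluent cells exposed 48 h before staining; fitted both ways against DMSO so gain or loss of cell number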
[8] = read-out: Monokine induced gamma interferon (MIG), CXCL9 (gene 4283); experiment: BSK_CASM3C_MIG: BioMAP Diversity Plus: CASM3C Assay for Monokine induced gamma interferon (MIG) Biomarker Activity (AID 2283048); conditions: primary human coronary artery smooth muscle cells; actives raise or lower the signal;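 note: MIG protein level measured by ELISA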
[9] = read-out: serum amyloid A (SAA), SAA1 (gene 6288); experiment: BSK_CASM3C_SAA: BioMAP Diversity Plus: CASM3C Assay for serum amyloid A (SAA) Biomarker Activity (AID 2283049); conditions: primary human coronary artery smooth muscle cells; actives raise or lower the signal;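 note: SAA protein level quantified by ELISA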
[10] = BSK_CASM3C_SRB: Viability Assessment in the BioMAP Diversity Plus: CASM3C Assay (AID 2283050); conditions: primary human coronary artery smooth muscle cells
[11] = read-out: Thrombomodulin, THBD (gene 7056); experiment: BSK_CASM3C_Thrombomodulin: BioMAP Diversity Plus: CASM3C Assay for Thrombomodulin Biomarker Activity (AID 2283051); conditions: primary human coronary artery smooth muscle cells; actives raise or lower the signal;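 note: thrombomodulin protein level measured by ELISA 24 h after dosing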
[12] = read-out: Tissue Factor, F3 (gene 2152); experiment: BSK_CASM3C_TissueFactor: BioMAP Diversity Plus: CASM3C Assay for Tissue Factor Biomarker Activity (AID 2283052); conditions: primary human coronary artery smooth muscle cells; actives raise or lower the signal;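 note: cell surface tissue factor protein level read by ELISA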
[13] = read-out: Interferon-gamma inducible Protein 10 (IP10), CXCL10 (gene 3627); experiment: BSK_hDFCGF_IP10: BioMAP Diversity Plus: hDFCGF Assay for Interferon-gamma inducible Protein 10 (IP10) Biomarker Activity (AID 2283053); conditions: primary human foreskin fibroblasts; actives raise or lower the signal
Outline: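 Primary human foreskin fibroblasts exposed to chemicals for 24 h. IP-10 measured by ELISA; changes fitted bidirectionally against DMSO baseline.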

[14] = read-out: Urokinase-type plasminogen activator receptor (uPAR), PLAUR (gene 5329); experiment: BSK_CASM3C_uPAR: BioMAP Diversity Plus: CASM3C Assay for Urokinase-type plasminogen activator receptor (uPAR) Biomarker Activity (AID 2283054); conditions: primary human coronary artery smooth muscle cells; actives raise or lower the signal;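 note: cell-surface uPAR protein level quantified by ELISA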
[15] = read-out: Vascular cell adhesion molecule 1 (VCAM1), VCAM1 (gene 7412); experiment: BSK_CASM3C_VCAM1: BioMAP Diversity Plus: CASM3C Assay for Vascular cell adhesion molecule 1 (VCAM1) Biomarker Activity (AID 2283055); conditions: primary human coronary artery smooth muscle cells; actives raise or lower the signal;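 note: VCAM-1 protein level quantified by ELISA on the cells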
[16] = read-out: Collagen III, COL3A1 (gene 1281); experiment: BSK_hDFCGF_CollagenIII: BioMAP Diversity Plus: hDFCGF Assay for Collagen III Biomarker Activity (AID 2283056); conditions: primary human foreskin fibroblasts; actives raise or lower the signal
Outline: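 ELISA readout of Collagen III in human dermal (foreskin) fibroblasts, taken 24 h post-treatment. Gain or loss relative to DMSO vehicle fitted in both directions.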

[17] = read-out: Epidermal growth factor receptor (EGFR), EGFR (gene 1956); experiment: BSK_hDFCGF_EGFR: BioMAP Diversity Plus: hDFCGF Assay for Epidermal growth factor receptor (EGFR) Biomarker Activity (AID 2283057); conditions: primary human foreskin fibroblasts; actives raise or lower the signal
Outline: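 Primary human foreskin fibroblasts (hDFCGF system), sampled 24 h after dosing; EGFR quantified by ELISA. Bidirectional fit relative to DMSO baseline; SRB total-protein staining in parallel cultures for cytotoxicity.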

[18] = read-out: Interleukin-8 (IL8), CXCL8 (gene 3576); experiment: BSK_hDFCGF_IL8: BioMAP Diversity Plus: hDFCGF Assay for Interleukin-8 (IL8) Biomarker Activity (AID 2283058); conditions: primary human foreskin fibroblasts; actives raise or lower the signal
Outline: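 IL-8 levels read by ELISA at 24 hours after dosing human skin fibroblast cultures. Parallel SRB staining assessed overt cytotoxicity, and gain or loss of signal was fitted against DMSO control.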

[19] = BSK_hDFCGF_Proliferation: Cell Proliferation Assessment in the BioMAP Diversity Plus: hDFCGF Assay (AID 2283059); conditions: primary human foreskin fibroblasts;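 note: curves fitted for both rise and fall of signal versus DMSO baseline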
Outline: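 This proliferation readout used SRB total-protein staining of human foreskin fibroblasts […], normalized to DMSO with bidirectional curve fitting.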

[20] = read-out: Monocyte Chemoattractant Protein-1 (MCP1), CCL2 (gene 6347); experiment: BSK_CASM3C_MCP1: BioMAP Diversity Plus: CASM3C Assay for Monocyte Chemoattractant Protein-1 (MCP1) Biomarker Activity (AID 2283046); conditions: primary human coronary artery smooth muscle cells; actives raise or lower the signal;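 note: MCP-1 level quantified by ELISA 24 h after dosing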

Measured: AC50

Nc1ccc2c(c1)C(=O)c1ccccc1C2=O
active: [7] 14.3 µM | [14] 20 µM | [19] 4.98 µM
not listed: [20]
inactive: all other assays above

NS(=O)(=O)c1cc2c(cc1Cl)NCNS2(=O)=O
not listed: [18]
inactive: all other assays above

CCCCC(CC)COC(=O)CC(C(=O)OCC(CC)CCCC)S(=O)(=O)O (stereo unspecified)
active: [2] 11.6 µM | [13] 7.42 µM | [16] 8.52 µM | [18] 12.9 µM | [19] 10 µM
not listed: [17]
inactive: all other assays above

Cc1ccc(C(C)C)c(O)c1
not listed: [9]
inactive: all other assays above

c1cc(-c2ccncc2)ccn1
not listed: [18]
inactive: all other assays above

CCCCCCCC=O
not listed: [18]
inactive: all other assays above

CCOc1ccc2c(c1)C(C)=CC(C)(C)N2
active: [13] 20 µM | [16] 15.1 µM | [19] 24.3 µM
not listed: [18]
inactive: all other assays above

Cc1ccccc1Cl
not listed: [18]
inactive: all other assays above

CCc1c(C(=O)NN2CCCCC2)nn(-c2ccc(Cl)cc2Cl)c1-c1ccc(Br)cc1
active: [2] 20 µM | [4] 29.9 µM | [20] 33.8 µM | [7] 20.2 µM | [10] 16.8 µM | [13] 4.55 µM | [14] 25.1 µM | [16] 0.483 µM | [17] 1.65 µM | [19] 1.73 µM
inactive: [1] | [3] | [5] | [6] | [8] | [9] | [11] | [12] | [15]
